Data from PubChem BioAssay AID2177 (The Scripps Research Institute Molecular Screening Center, 2009).
The whole screen tested about 320,000 compounds, of which about 1,200 (0.38%) were called active. This excerpt belongs to a sample that is enriched for actives. Values without a mark were called inactive.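 How the source made its calls: active means inhibition above the screen-wide mean plus 3 SD, limit set per campaign (cut at about 26% in these data); inactive means the rest.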

Target: Acyl-protein thioesterase 2 (Homo sapiens) (UniProt O95372)
Assay: LYPLA2 inhibitors, primary screen, counter-screen for PME1 inhibitor project, biochemical, fluorescence polarization, FP-Rh probe ABPP (AID 2177);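 further: 0% = LYPLA2 with DMSO and 100% = wells lacking LYPLA2 enzyme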
Conditions: recombinant LYPLA2, FP-Rh probe fluorescence polarization; at 5.9 µM; hits give high values

Chain of Acyl-protein thioesterase 2 (Homo sapiens) (O95372 whole entry, looked up): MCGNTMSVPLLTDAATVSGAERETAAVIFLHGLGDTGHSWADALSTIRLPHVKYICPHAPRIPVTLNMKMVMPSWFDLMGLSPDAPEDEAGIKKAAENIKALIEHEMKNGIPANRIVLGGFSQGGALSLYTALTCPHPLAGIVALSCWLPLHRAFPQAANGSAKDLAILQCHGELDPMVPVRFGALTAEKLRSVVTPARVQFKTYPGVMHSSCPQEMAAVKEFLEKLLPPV

Compound | inhibition
COc1ccc(S(=O)(=O)N2CCOCC2)cc1NC(=O)Cc1c(F)cccc1Cl | -4.41%
CCN(CC)CCCNC(=O)Cn1cnc2sc(C)c(S(=O)(=O)N3CCN(c4ncccn4)CC3)c2c1=O | 4.51%
CN=C1S/C(=C\c2c(OC)cc(OC)cc2OC)C(=O)N1C | -0.06%
N#Cc1ccc(OCc2nnc(-c3ccc([N+](=O)[O-])cc3)o2)cc1 | 32.3% (active)
COc1cc(C(=O)NCc2ccc3c(c2)cc(C)n3C)cc(OC)c1OC | 6.1%
N#Cc1cc([N+](=O)[O-])ccc1Oc1cccc(/C=N/NC(=O)c2ccc(Cl)cc2)c1 | 36.9% (active)
Cc1cc(C)c(C#N)c(SCc2[nH]nc3c2C(c2ccccc2)C(C#N)=C(N)O3)n1 (stereo unspecified) | 55.3% (active)
Nc1nc(SCC(=O)Nc2ccc(Cl)cc2C(F)(F)F)n[nH]1 | 9.87%
Cc1cc(C)c(C#N)c(SCc2ccccc2C(=O)O)n1 | 1.89%
COc1ccccc1N1CCC(N2CCN(CC(C)(C)C)C(CCO)C2)CC1 (stereo unspecified) | -1.78%
O=C(NCCSCc1ccccc1)c1ccc(Cl)c(S(=O)(=O)N2CCOCC2)c1 | 1.96%
CCCc1c(C(=O)Nc2ccc(F)cc2)cnn1-c1ccccc1 | -3.93%
CCOC(=O)CSc1nnc(-c2ccc([N+](=O)[O-])cc2)o1 | -0.42%
O=C(Cc1ccc(Br)cc1)NCCN1CCOCC1 | 4.15%
CSc1cccc(NC(=O)CN2C(=O)COc3ccc(S(=O)(=O)N4CCOCC4)cc32)c1 | 35.7% (active)
CCCCC[C@H]1CN(C2CCCCC2)C(=O)[C@@H]1CC(=O)NCc1ccc(OC)cc1 | -3.9%
O=C(COC(=O)c1cc([N+](=O)[O-])ccc1NCc1ccccc1)NC1CCCCC1 | 12%
COC(=O)c1ccc(CN2CCCC(C(=O)Nc3cccc(-n4cnnn4)c3)C2)cc1 (stereo unspecified) | 2.89%
Cc1ccsc1/C=C1\SC(N2CCOCC2)=NC1=O | 1.19%
CC(=O)c1ccc(N2CCN(S(=O)(=O)c3ccc4c(c3)CC(=O)N4C)CC2)cc1 | 4.78%
CCOC(=O)CSc1nc2ccc(C)cc2n2cnnc12 | -0.15%
CCOc1ncccc1C(=O)N(CC)CC(=O)Nc1ccc(NC(C)=O)cc1 | -2.58%
COc1ccc(NC(=O)CC2SC(N3CCCCC3)=NC2=O)cc1OC (stereo unspecified) | -2.51%

Compound | inhibition
CC(=O)N1c2ccc(S(=O)(=O)N3CCC(C(=O)NC4CCCCC4C)CC3)cc2CC1C (stereo unspecified) | -1.87%
Cc1ccc(Cl)cc1NC(=O)C1CCCN(c2cnccn2)C1 (stereo unspecified) | -0.03%
O=C1/C(=C\c2ccccc2Cl)SC(=S)N1CCC(=O)N1CCCc2ccccc21 | -1.32%
O=C(COc1ccc(Cl)cc1)N1CCN(S(=O)(=O)c2ccc(Cl)cc2)CC1 | -0.85%
CC(=O)c1ccc(N2CCN(C(=O)C3CCN(S(=O)(=O)c4ccc5c(c4)CC(C)N5C(=O)C4CC4)CC3)CC2)cc1 (stereo unspecified) | 75% (active)
Cc1cc(C)c(S(=O)(=O)N2CCC(C(=O)OCc3c(C)noc3C)CC2)c(C)c1 | 5.23%
COc1ccc(N2CCN(C(=O)c3ccc4c(Cl)c5c(nc4c3)CCCC5)CC2)cc1 | 7.7%
O=C(C(c1ccccc1)c1ccccc1)N1CCN(CC(O)COc2ccccc2)CC1 (stereo unspecified) | 1.24%
Cc1ccc(S(=O)(=O)N(CC(=O)NCc2ccco2)c2ccccc2C)cc1 | -4.36%
Cc1ccccc1N1CCN(CCCN2C(=O)C3CCCCN3C2=O)CC1 (stereo unspecified) | -1.82%
CCN(CC)C(=O)CC1(c2ccccc2OC)CCOC(C(C)C)C1 (stereo unspecified) | 27.5% (active)
O=c1c(-c2ccc3c(c2)OCCO3)c(C(F)(F)F)oc2cc(O)cc(O)c12 | 3.69%
CCc1nnc(NC(=O)CSc2nnnn2-c2cccc(C(C)=O)c2)s1 | 0.16%
N#CCc1ccc(OC(=O)c2cccnc2)cc1 | -0.53%
COC(=O)c1sc(=S)n(-c2ccc(Cl)cc2)c1C | 1.95%
CC(C)CNC(=O)C(=O)NCC(c1ccc2c(c1)OCO2)N1CCOCC1 (stereo unspecified) | 6.19%
CCOC(=O)N1CCN(c2c(NCCN3CCN(c4ccccc4F)CC3)c(=O)c2=O)CC1 | 1.74%
Nc1nnc(SCC(=O)NC2CCCc3ccccc32)s1 (stereo unspecified) | -1.96%
COc1ccc(NC(=O)NCCN2CCN(c3ccc(C)cc3)CC2)c(Cl)c1 | -3.78%
COc1ccc(NC(=O)COC(=O)c2ccc(NS(=O)(=O)/C=C/c3ccccc3)cc2)cc1 | -12%
COc1ccc(-c2nnc(SC(C)C(=O)NC3CC3)o2)cc1 (stereo unspecified) | 1.72%
CCOC(=O)c1cc(NC(=O)SCC(=O)O)c(C)nc1C | 4.19%
CCN1C(=O)[C@H]2[C@@H](c3ccc(-c4ccc(OC)cc4)cc3)N[C@@](Cc3ccccc3)(C(=O)OC)[C@H]2C1=O | 6.99%

Compound | inhibition
Cc1c(C)c2ccc(OCC(=O)N3CCN(c4cccc(Cl)c4)CC3)cc2oc1=O | 49.8% (active)
CCOc1ccccc1N1CCN(C(=O)COc2ccc3c(C)cc(=O)oc3c2)CC1 | -4.36%
Cc1cccc(C)c1OCC(O)CN1CCCCC1 (stereo unspecified) | -4.51%
COc1ccc(N2CCN(C(=O)COc3ccc4c(C)cc(=O)oc4c3)CC2)cc1 | 11.7%
O=C(CNc1ccc(F)cc1F)NC(=O)NCc1ccco1 | -3.47%
O=c1[nH]n(-c2ccc([N+](=O)[O-])cc2)c(=O)c2ccccc12 | 33.6% (active)
Cc1ccc(C(c2sc3nc(C)nn3c2O)N2CCN(c3ccc(F)cc3)CC2)cc1 (stereo unspecified) | 36.7% (active)
Cc1ccc(S(=O)(=O)N(C)CC(=O)OCC(=O)N2CC(=O)Nc3ccccc32)cc1 | 2.05%
O=C(Cc1ccc(-n2c(=O)[nH]c3ccccc3c2=O)cc1)N1CCN(c2cccc(Cl)c2)CC1 | 50.8% (active)
Cc1nn(CC(=O)Nc2ccc3c(c2)OCO3)c(C)c1[N+](=O)[O-] | 3.02%
O=S(=O)(Nc1ccc(Cl)cn1)c1cnc(Cl)c(Br)c1 | 2.67%
O=C1OCC2=C1C(c1ccccc1)CC(=O)N2c1cccc(F)c1 (stereo unspecified) | 0.97%
CCOC(=O)c1cc(=O)c2ccc(OCc3ccccc3)cc2o1 | -1.62%
CC(=O)NC12CC3CC(C1)CC(C(=O)N1CCN(C(=O)c4ccco4)CC1)(C3)C2 | 6.61%
Cc1cc(OCCCN2CCN(Cc3ccccc3)CC2)ccc1[N+](=O)[O-] | 34.3% (active)
Oc1ccc(N=Cc2c(O)ccc3ccccc23)cc1 | 32.3% (active)
O=C(COc1ccccc1)Nc1ccc(N2CCN(C(=O)c3cccs3)CC2)cc1 | 7.89%
CCCC(=O)N(CCc1ccccc1)Cc1nc2ccccc2c(=O)[nH]1 | -5.43%
COc1cccc(-c2nc(CS(=O)CC(=O)NCc3ccc(F)cc3)c(C)o2)c1 (stereo unspecified) | 10.6%
O=C(CCCN1C(=O)c2cccc3cccc(c23)C1=O)N1CCN(Cc2ccc3c(c2)OCO3)CC1 | 64.2% (active)
CCN(CC)c1ccc(C(=O)Nn2c(C)nc3ccccc3c2=O)cc1 | 4.7%
CCOC(=O)c1cc2cc(-c3c(C(=O)OCC)oc4cc(O)cc(O)c4c3=O)ccc2o1 | 33.9% (active)
CCOCCCN(C)C1CCN(C(=O)c2oc3ccccc3c2NC(=O)COc2cccc(C)c2)CC1 | -6.18%

Compound | inhibition
CCOc1ccccc1N1CCN(C(=O)c2ccc3[nH]c(C)c(C)c3c2)CC1 | -3.51%
O=C(COc1ccc(NC(=O)c2ccccc2[N+](=O)[O-])cc1)c1ccc(F)cc1 | 43.8% (active)
CCc1ccc(C2C(C#N)=C(N)Oc3n[nH]c(CC(=O)OC)c32)cc1 (stereo unspecified) | 5.23%
Cc1scc(C(=O)NNC(=S)NCC(C)C)c1C | 8.57%
Cc1ccc(/C=C/C(=O)OCC(=O)Nc2cccnc2Cl)cc1 | 7.22%
CN(C)CCCn1c(SCc2ccc(Cl)cc2)nnc1-c1ccncc1 | 2.66%
COC(=O)c1cccc(-n2[nH]nnc2=S)c1 | -1.32%
COc1ccc(-c2cc(C(=O)N3CCN(c4ccc(F)cc4)CC3)no2)cc1 | 8.33%
Cc1cc(OCCCCOc2ccc(C#N)cc2)ccc1[N+](=O)[O-] | 19.5%
O=C(CCl)NNc1cccc(Cl)n1 | -5.01%
CCN(CC)C(=O)CSc1nnc(C2CCCCC2)o1 | 6.58%
CCCn1c(NC(=O)C23CC4CC(CC(O)(C4)C2)C3)nc2ccccc21 | -2.06%
Cc1ccccc1NC(=O)CSC1=NCCN1 | 0.07%
COc1c(C)c2c(c(O)c1C/C=C(\C)CCC(=O)O)C(=O)OC2 | 1.01%
CC(=O)c1cc2c(cc1N)OCO2 | -2.04%
COc1ccc(CC(=O)Nc2nc(-c3ccc(F)c(F)c3)cs2)cc1OC | -13.7%
O=C(O)c1ccc(/C=N/NC(=S)NCc2ccccc2)cc1 | -7.47%
Cc1ncc([N+](=O)[O-])n1CCOC(=O)c1ccc(Br)cc1 | 4.52%
CCC(=O)c1ccc(OCC(O)CN2CC(C)OC(C)C2)cc1 (stereo unspecified) | 2.23%
N#CCSc1nn(-c2ccc(F)cc2)c(=S)s1 | -7.24%
Cc1nc([N+](=O)[O-])cn1CC(=O)Nc1ccc2c(c1)OCO2 | 27.6% (active)
Cc1nc([N+](=O)[O-])cn1CC(=O)Nc1ccc(Cl)cc1 | 35.7% (active)
